Several values for one entry are separate records, joined by “and”; a condition that tells them apart may be missing. Equal values may be shown once. Inconclusive results are not listed. A structure can be active in one record and inactive in another. Activity calls are given as the source filed them. Rule for the calls, unless noted: active = hit-call score of the fitted dose curve at least 0.9, where 1 is the maximum; inactive = score below 0.9.
What was measured:
[1] = molecular target: human RAR-related Orphan Receptor beta (RORb), RORB (gene 6096) (UniProt Q92753); test: ATG_RORb_TRANS: Attagene TRANS-FACTORIAL HepG2 Assay for human RAR-related Orphan Receptor beta (RORb) (AID 2283010; active = hit-call score of the fitted dose curve at least 0.9, where 1 is the maximum)
In short: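 Read-out is reporter mRNA induction, quantified by RT-PCR with fluorescent capillary electrophoresis, 24 h post-dose in transiently transfected HepG2 expressing exogenous NR-Gal4 chimera. Activity fitted upward versus DMSO.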

[2] = molecular target: Retinoic acid receptor RXR-alpha (Homo sapiens) (UniProt P19793); test: ATG_RXRa_TRANS: Attagene TRANS-FACTORIAL HepG2 Assay for human Retinoid X Receptor alpha (RXRa) (AID 2283012; active = hit-call score of the fitted dose curve at least 0.9, where 1 is the maximum)
In short: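 TRANS format reporting activity of exogenous RXRa-Gal4 chimera in transiently transfected HepG2, 24 h exposure. Reporter transcripts quantified by RT-PCR with capillary electrophoresis, with gain of signal scored relative to DMSO.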

[3] = molecular target: human Retinoid X Receptor beta (RXRb), RXRB (gene 6257) (UniProt P28702); test: ATG_RXRb_TRANS: Attagene TRANS-FACTORIAL HepG2 Assay for human Retinoid X Receptor beta (RXRb) (AID 2283013; active = hit-call score of the fitted dose curve at least 0.9, where 1 is the maximum)
In short: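 Readout is reporter transcript induction after 24 h dosing. It is measured by RT-PCR of total RNA followed by fluorescent capillary electrophoresis. HepG2 liver cells carry transfected multiple reporter units driven by an exogenous RXRb-Gal4 fusion; activity is relative to DMSO.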

[4] = read-out: E-selectin (Homo sapiens) (UniProt P16581); test: BSK_3C_Eselectin: BioMAP Diversity Plus: 3C Assay for Eselectin Biomarker Activity (AID 2283015); conditions: primary human endothelial cells (HUVEC); actives raise or lower the signal
In short: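 E-selectin ELISA readout, fitted bidirectionally relative to DMSO, taken 24 h post-dosing in HUVEC cultures of the 3C system. Overt cytotoxicity tracked with sulforhodamine B staining of parallel wells.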

[5] = read-out: Interleukin-1 alpha (IL1a), IL1A (gene 3552); test: BSK_BE3C_IL1a: BioMAP Diversity Plus: BE3C Assay for Interleukin-1 alpha (IL1a) Biomarker Activity (AID 2283016); conditions: primary human bronchial epithelial cells; actives raise or lower the signal
In short: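 IL-1a measured by ELISA after 24 h treatment of human primary bronchial epithelial cells, with gain or loss of signal fitted versus DMSO. Parallel cultures stained with SRB gauge overt cytotoxicity.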

[6] = read-out: Monocyte Chemoattractant Protein-1 (MCP1), CCL2 (gene 6347); test: BSK_3C_MCP1: BioMAP Diversity Plus: 3C Assay for Monocyte Chemoattractant Protein-1 (MCP1) Biomarker Activity (AID 2283017); conditions: primary human endothelial cells (HUVEC); actives raise or lower the signal
In short: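 MCP-1 was measured by ELISA 24 h after dosing in primary HUVEC 3C cultures and fitted in both directions relative to DMSO; cytotoxicity was checked by SRB total-protein staining in parallel wells.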

[7] = read-out: Monocyte Chemoattractant Protein-1 (MCP1), CCL2 (gene 6347); test: BSK_4H_MCP1: BioMAP Diversity Plus: 4H Assay for Monocyte Chemoattractant Protein-1 (MCP1) Biomarker Activity (AID 2283018); conditions: primary human endothelial cells (HUVEC); actives raise or lower the signal
In short: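 ELISA of MCP-1 (CCL2) 24 h after chemical dosing of HUVEC in the BioMAP 4H system. Gain or loss versus DMSO fitted; parallel SRB staining (560 nm) tracked overt cytotoxicity.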

[8] = read-out: Human Leukocyte Antigen - DR isotype (HLADR), HLA-DRA (gene 3122); test: BSK_3C_HLADR: BioMAP Diversity Plus: 3C Assay for Human Leukocyte Antigen - DR isotype (HLADR) Biomarker Activity (AID 2283019); conditions: primary human endothelial cells (HUVEC); actives raise or lower the signal
In short: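 Bidirectional fitting against DMSO was applied to the HLA-DR ELISA signal from human umbilical vein endothelial cells, 24 h post-dose. Cytotoxicity came from parallel SRB total-protein staining; 3C proliferation was counted by SRB at 48 h.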

[9] = molecular target: human RAR-related Orphan Receptor gamma (RORg), RORC (gene 6097) (UniProt P51449); test: ATG_RORg_TRANS: Attagene TRANS-FACTORIAL HepG2 Assay for human RAR-related Orphan Receptor gamma (RORg) (AID 2283011; active = hit-call score of the fitted dose curve at least 0.9, where 1 is the maximum;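 for AC50: potency for induction of reporter transcripts above DMSO so activators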)
In short: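 Reporter transcripts from a transfected RORg-GAL4 chimera in HepG2 cells were quantified 24 h after dosing by RT-PCR, 6-FAM labelling, HpaI digestion and capillary electrophoresis; increases over DMSO baseline were fitted.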

[10] = molecular target: human Thyroid Receptor alpha (THRa1), THRA (gene 7067) (UniProt P10827); test: ATG_THRa1_TRANS: Attagene TRANS-FACTORIAL HepG2 Assay for human Thyroid Receptor alpha (THRa1) (AID 2283014; active = hit-call score of the fitted dose curve at least 0.9, where 1 is the maximum)
In short: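 Transcripts from GAL4-UAS-driven reporters, measured after 24 h compound exposure by RT-PCR plus capillary electrophoresis of 6-FAM-labeled fragments, were fitted for gain of signal relative to DMSO. Cells: transiently transfected HepG2 expressing NR-Gal4 chimeras.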

Measured: AC50

human Thyroid Receptor alpha (THRa1), THRA (gene 7067), sequence (P10827 whole entry, looked up, the tested form may be a part): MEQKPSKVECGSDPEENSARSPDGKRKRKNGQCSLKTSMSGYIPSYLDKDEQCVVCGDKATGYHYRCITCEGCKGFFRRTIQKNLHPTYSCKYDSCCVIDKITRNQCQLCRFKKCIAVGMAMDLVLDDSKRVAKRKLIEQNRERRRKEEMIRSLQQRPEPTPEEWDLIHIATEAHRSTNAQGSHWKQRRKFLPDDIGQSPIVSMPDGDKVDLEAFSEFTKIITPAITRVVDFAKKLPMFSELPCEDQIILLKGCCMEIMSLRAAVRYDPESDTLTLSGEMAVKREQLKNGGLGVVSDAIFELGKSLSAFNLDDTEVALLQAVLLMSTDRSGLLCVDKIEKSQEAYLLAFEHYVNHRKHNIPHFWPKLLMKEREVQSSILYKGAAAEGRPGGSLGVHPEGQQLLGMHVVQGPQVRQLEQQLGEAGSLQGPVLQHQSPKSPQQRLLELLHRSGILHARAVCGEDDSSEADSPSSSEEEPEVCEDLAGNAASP
Retinoic acid receptor RXR-alpha (Homo sapiens), sequence (P19793 whole entry, looked up, the tested form may be a part): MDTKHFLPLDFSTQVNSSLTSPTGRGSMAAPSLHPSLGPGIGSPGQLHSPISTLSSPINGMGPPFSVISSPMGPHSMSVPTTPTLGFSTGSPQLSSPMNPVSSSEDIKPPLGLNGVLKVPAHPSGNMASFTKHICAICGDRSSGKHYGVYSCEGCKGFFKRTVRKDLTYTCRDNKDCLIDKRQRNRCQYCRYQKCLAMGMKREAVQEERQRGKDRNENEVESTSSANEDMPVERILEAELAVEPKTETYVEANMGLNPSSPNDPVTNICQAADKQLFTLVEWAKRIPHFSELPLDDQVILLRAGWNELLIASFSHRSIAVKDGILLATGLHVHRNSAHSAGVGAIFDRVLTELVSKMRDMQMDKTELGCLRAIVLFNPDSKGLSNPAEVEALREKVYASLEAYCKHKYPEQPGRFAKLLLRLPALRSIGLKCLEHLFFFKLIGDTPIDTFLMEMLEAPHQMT
E-selectin (Homo sapiens), sequence (P16581 whole entry, looked up): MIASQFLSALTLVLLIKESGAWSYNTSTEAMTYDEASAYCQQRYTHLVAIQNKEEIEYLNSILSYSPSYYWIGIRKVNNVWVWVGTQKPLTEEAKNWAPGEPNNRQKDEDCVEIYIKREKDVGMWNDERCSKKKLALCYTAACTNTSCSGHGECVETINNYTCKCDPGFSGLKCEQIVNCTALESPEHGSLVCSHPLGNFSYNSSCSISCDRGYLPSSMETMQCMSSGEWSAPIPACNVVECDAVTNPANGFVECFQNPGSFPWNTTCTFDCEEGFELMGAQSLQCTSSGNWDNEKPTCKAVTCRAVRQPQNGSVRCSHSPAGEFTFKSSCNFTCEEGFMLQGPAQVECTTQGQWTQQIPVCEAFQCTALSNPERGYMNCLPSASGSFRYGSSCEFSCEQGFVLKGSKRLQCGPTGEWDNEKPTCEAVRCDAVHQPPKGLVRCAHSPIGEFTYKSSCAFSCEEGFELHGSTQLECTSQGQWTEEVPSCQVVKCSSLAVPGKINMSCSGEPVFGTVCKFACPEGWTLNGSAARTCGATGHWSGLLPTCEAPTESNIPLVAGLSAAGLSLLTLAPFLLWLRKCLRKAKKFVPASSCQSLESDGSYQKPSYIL
human Retinoid X Receptor beta (RXRb), RXRB (gene 6257), sequence (P28702 whole entry, looked up, the tested form may be a part): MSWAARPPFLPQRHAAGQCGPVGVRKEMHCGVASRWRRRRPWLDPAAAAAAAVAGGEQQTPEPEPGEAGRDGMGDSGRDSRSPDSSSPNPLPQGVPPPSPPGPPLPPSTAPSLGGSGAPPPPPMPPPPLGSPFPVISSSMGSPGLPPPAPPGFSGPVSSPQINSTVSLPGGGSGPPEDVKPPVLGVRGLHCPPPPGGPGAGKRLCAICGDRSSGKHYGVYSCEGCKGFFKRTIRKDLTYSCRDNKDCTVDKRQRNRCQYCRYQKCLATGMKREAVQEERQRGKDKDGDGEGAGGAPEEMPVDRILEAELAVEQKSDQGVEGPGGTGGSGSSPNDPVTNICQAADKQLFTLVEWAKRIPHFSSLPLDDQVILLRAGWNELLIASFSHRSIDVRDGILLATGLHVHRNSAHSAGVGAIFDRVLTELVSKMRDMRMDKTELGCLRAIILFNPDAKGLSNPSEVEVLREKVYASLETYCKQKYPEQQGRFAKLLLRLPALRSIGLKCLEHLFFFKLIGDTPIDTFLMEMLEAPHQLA
human RAR-related Orphan Receptor gamma (RORg), RORC (gene 6097), sequence (P51449 whole entry, looked up, the tested form may be a part): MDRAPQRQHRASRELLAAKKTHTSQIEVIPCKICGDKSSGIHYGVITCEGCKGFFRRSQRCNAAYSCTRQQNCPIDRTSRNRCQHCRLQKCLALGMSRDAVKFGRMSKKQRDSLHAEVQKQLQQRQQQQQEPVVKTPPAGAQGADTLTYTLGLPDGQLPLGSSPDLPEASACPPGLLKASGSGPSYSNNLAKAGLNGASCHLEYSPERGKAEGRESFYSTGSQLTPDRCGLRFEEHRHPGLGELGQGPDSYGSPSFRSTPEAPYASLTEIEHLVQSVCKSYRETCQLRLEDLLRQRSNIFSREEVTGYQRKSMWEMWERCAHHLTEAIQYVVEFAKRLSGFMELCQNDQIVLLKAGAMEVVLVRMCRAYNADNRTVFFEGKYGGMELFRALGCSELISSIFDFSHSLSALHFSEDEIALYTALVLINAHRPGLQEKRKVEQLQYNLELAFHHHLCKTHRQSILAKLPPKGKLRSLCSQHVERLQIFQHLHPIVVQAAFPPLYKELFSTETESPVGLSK
human RAR-related Orphan Receptor beta (RORb), RORB (gene 6096), sequence (Q92753 whole entry, looked up, the tested form may be a part): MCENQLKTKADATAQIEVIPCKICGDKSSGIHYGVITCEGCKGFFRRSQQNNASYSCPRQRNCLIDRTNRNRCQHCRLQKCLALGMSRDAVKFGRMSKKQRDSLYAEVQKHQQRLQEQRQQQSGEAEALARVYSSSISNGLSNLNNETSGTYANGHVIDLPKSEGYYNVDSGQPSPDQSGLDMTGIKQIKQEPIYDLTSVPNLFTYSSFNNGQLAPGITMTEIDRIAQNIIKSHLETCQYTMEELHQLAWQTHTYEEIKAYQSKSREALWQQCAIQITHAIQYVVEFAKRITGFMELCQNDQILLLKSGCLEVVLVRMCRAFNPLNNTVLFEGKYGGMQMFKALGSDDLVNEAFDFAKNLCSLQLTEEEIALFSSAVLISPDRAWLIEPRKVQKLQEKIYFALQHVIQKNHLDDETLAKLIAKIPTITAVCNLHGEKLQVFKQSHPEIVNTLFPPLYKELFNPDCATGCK

C[C@@H](Oc1ccc(CNC(=O)c2cccnc2Oc2ccc3c(c2)OCO3)c(F)c1)C(=O)O
not listed: [9] | [10]
inactive: all other assays above

OC[C@H]1O[C@@H]2O[C@H]3[C@H](O)[C@@H](O)[C@@H](O[C@H]4[C@H](O)[C@@H](O)[C@@H](O[C@H]5[C@H](O)[C@@H](O)[C@@H](O[C@H]6[C@H](O)[C@@H](O)[C@@H](O[C@H]7[C@H](O)[C@@H](O)[C@@H](O[C@H]1[C@H](O)[C@H]2O)O[C@@H]7CO)O[C@@H]6CO)O[C@@H]5CO)O[C@@H]4CO)O[C@@H]3CO
not listed: [2] | [9] | [10]
inactive: all other assays above

CC[C@H](C)C(=O)O[C@H]1C[C@H](O)C=C2C=C[C@H](C)[C@H](CC[C@@H](O)C[C@@H](O)CC(=O)O)[C@H]21
not listed: [1] | [2] | [10]
inactive: all other assays above

CC1(C)C(=O)N(Cl)C(=O)N1Cl
inactive: [9] | [4] | [5] | [6] | [7] | [8]

CCCCCCCCCC
not listed: [1] | [10]
inactive: all other assays above

OC(O)(C(F)C(O)(O)C(F)(F)F)C(F)(F)F
active: [9] 220 µM and 106 µM | [8] 17.6 µM
inactive: [2] | [3] | [4] | [5] | [6] | [7] | [8]

Cn1c(=O)c2[nH]cnc2n(C)c1=O
not listed: [1] | [3] | [10]
inactive: all other assays above

CC(C)CCCCCCOC(=O)C1CCCCC1C(=O)OCCCCCCC(C)C (centres undefined)
inactive: [1] | [4] | [5] | [6] | [7] | [8]

O=C(NO)C1(NS(=O)(=O)c2ccc(Oc3ccc(F)cc3)cc2)CCOCC1
not listed: [1] | [3]
inactive: all other assays above

O=S1(=O)CCCO1
not listed: [2] | [9] | [10]
inactive: all other assays above

COCc1nnc(-c2ccc[n+]([O-])c2)n1-c1c(Cl)c(Cl)cc2[nH]c(=O)c(=O)[nH]c12
not listed: [1] | [3] | [10]
inactive: all other assays above

CCCCCCCC/C=C\CCCCCCCC(=O)OC[C@@H](O)[C@H]1OC[C@H](O)[C@H]1O
not listed: [1] | [10]
inactive: all other assays above

FC(F)=C(F)C(F)(F)C(F)(F)C(F)(F)C(F)(F)C(F)(F)C(F)(F)F
not listed: [1] | [10]
inactive: all other assays above

OCC(CO)(CO)CO
not listed: [1]
inactive: all other assays above

OCCOCCOCCO
not listed: [1] | [9] | [10]
inactive: all other assays above

O=c1[nH]cnc2c1ncn2[C@H]1CC[C@@H](CO)O1
not listed: [1] | [3]
inactive: all other assays above

c1ccc2ncccc2c1
not listed: [1] | [3] | [10]
inactive: all other assays above

Cc1ccc(S(=O)(=O)NC(=O)NN2CCCCCC2)cc1
not listed: [9] | [10]
inactive: all other assays above

CNC(C)=O
inactive: [3] | [4] | [5] | [6] | [7] | [8]

CCCCCCCCCCCCCCCCOS(=O)(=O)O
inactive: [2] | [4] | [6] | [7] | [8]
active: [3] 14.6 µM | [5] 14.7 µM

OC(CCl)CCl
inactive: [4] | [5] | [6] | [7] | [8]

NC(N)=O
not listed: [1] | [9] | [10]
inactive: all other assays above

Nc1ccn([C@@H]2O[C@H](CO)[C@@H](O)[C@@H]2O)c(=O)n1
inactive: [3] | [4] | [5] | [6] | [7] | [8]

Cn1cc[nH]c1=S
inactive: [3] | [4] | [5] | [6] | [7] | [8]

c1ccc2cc3ccccc3cc2c1
inactive: [2] | [4] | [5] | [6] | [7] | [8]

CC(C)CC(C)O (centres undefined)
inactive: [4] | [5] | [6] | [7] | [8]

CC(C)C(=O)Nc1ccc([N+](=O)[O-])c(C(F)(F)F)c1
active: [3] 13.3 µM | [8] 34.1 µM
inactive: [2] | [4] | [5] | [6] | [7]

CCCCOC(=O)c1ccccc1
not listed: [1] | [9] | [10]
inactive: all other assays above

O=C1CN(N=Cc2ccc([N+](=O)[O-])o2)C(=O)N1
inactive: [2] | [5] | [6] | [7] | [8]
active: [3] 45.6 µM | [4] 9.86 µM

COc1cc2c(c(OC)c1OC)-c1ccc(OC)c(=O)cc1[C@@H](NC(C)=O)CC2
active: [8] 1.07 µM
not listed: [1] | [9] | [10]
inactive: all other assays above

NC(=O)N1c2ccccc2C=Cc2ccccc21
inactive: [2] | [4] | [5] | [6] | [7] | [8]

OC(Cn1cncn1)(Cn1cncn1)c1ccc(F)cc1F
inactive: [3] | [4] | [5] | [6] | [7] | [8]

O=C(O)c1cccc(C(=O)O)c1
not listed: [1] | [3] | [9]
inactive: all other assays above

CC(=O)c1ccccc1
inactive: [2] | [4] | [5] | [6] | [7] | [8]

CCCCC(CC)C(=O)OCCOCCOCCOC(=O)C(CC)CCCC (centres undefined)
inactive: [2] | [4] | [5] | [6] | [7] | [8]

Cc1nc(-c2ccccn2)ncc1C(=O)Nn1cc(C)c2cc(F)ccc21
inactive: [4] | [5] | [6] | [7]
active: [8] 20 µM

O=C(O)c1cccc(C[C@@H]2COc3ccc(OCc4nc5cc(F)ccc5s4)cc3[C@@H]2O)c1
not listed: [1] | [9] | [10]
inactive: all other assays above

CCCCN1C(=O)[C@@H]([C@H](O)C2CCCCC2)NC(=O)C12CCN(Cc1ccc(Oc3ccc(C(=O)O)cc3)cc1)CC2
inactive: [4] | [5] | [7]
active: [6] 14.9 µM | [8] 32.1 µM

CC(C)c1nnc2ccc(-c3ocnc3-c3cc(F)ccc3F)cn12
active: [6] 1 µM | [8] 0.833 µM
inactive: [2] | [3] | [4] | [5] | [7]

OCCNCCO
inactive: [2] | [4] | [5] | [6] | [7] | [8]

CCn1nc(C)c2c1C(=O)NCC(c1ccc(O)cc1)=N2
inactive: [3] | [4] | [5] | [6] | [7] | [8]

NC(=O)N(O)[C@@H]1COc2cc(OCc3ccccc3)ccc21
inactive: [4] | [5] | [6] | [7] | [8]

C=CN1CCCC1=O
inactive: [2] | [4] | [5] | [6] | [7] | [8]

CCCCCCCCCCCCCCO
inactive: [2] | [5]
active: [3] 45.4 µM | [4] 36.7 µM | [6] 30.5 µM | [7] 29.6 µM | [8] 36.7 µM

C=CCc1cc(S(=O)(=O)c2ccc(O)c(CC=C)c2)ccc1O
inactive: [2] | [7]
active: [4] 20 µM | [5] 21.1 µM | [6] 14.4 µM | [8] 16.3 µM

CCCOc1ccc(S(=O)(=O)N2CCN(CC)CC2)cc1-c1nc2c(CC)n(Cc3ccccn3)nc2c(=O)[nH]1
not listed: [1] | [9] | [10]
inactive: all other assays above

Source: PubChem BioAssay (EPA / NIEHS)
